Among the data in PubChem BioAssay (Tox21) are Potency and outcome values, retold here.

Several values for one entry are separate records, joined by “and”; a condition that tells them apart may be missing. Equal entries are not always repeated. Inconclusive results are not listed. More than one record can exist for a structure, and the calls need not agree. Activity calls are given as the source filed them. Unless noted, calls come from the whole dose curve; as a rule, active = well fitted curve in the direction sought with a large enough effect in the repeat runs; inconclusive = weak or mixed curves; inactive = no such curve, though single readings can be large; an effect the other way counts as inactive or inconclusive.

Assay [1] in a line: qHTS assay to identify small molecule antagonists of the glucocorticoid receptor (GR) signaling pathway - cell viability counter screen (AID 720693). Note: nearly all actives have a fitted effect of over 55% in size. Note: potency is the fitted concentration of half-maximal effect. On the technique in general: In qHTS, concentration-response curves come from the screen itself.
Assay [2] can be described thus: qHTS assay for identifying genotoxic compounds that show differential cytotoxicity against isogenic chicken DT40 cell lines with known DNA damage response pathways - wild type cell line (AID 743012). Note: nearly all actives have a fitted effect of over 60% in size. Note: potency is the fitted concentration of half-maximal effect. The procedure, abridged:
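Endpoint: CellTiter-Glo luminescence, 30 min RT. Cells: wild type DT40, 300/well. Exposure: compounds in DMSO, 40 h, 37 C/5% CO2, after ~0.5 h pre-incubation.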

A short description of assay [3]: qHTS assay for identifying genotoxic compounds that show differential cytotoxicity against isogenic chicken DT40 cell lines with known DNA damage response pathways - Rev3 mutant cell line (AID 743014). Note: nearly all actives have a fitted effect of over 55% in size. Note: potency is the fitted concentration of half-maximal effect.
The nature of assay [4]: qHTS assay for identifying genotoxic compounds that show differential cytotoxicity against isogenic chicken DT40 cell lines with known DNA damage response pathways - Rad54/Ku70 mutant cell line (AID 743015). Note: nearly all actives have a fitted effect of over 60% in size. Note: potency is the fitted concentration of half-maximal effect.
The nature of assay [5]: qHTS assay to identify small molecule antagonists of the androgen receptor (AR) signaling pathway - cell viability counter screen (AID 743033; note: nearly all actives have a fitted effect of over 45% in size; note: potency is the fitted concentration of half-maximal effect).
Assay [6] concerns the target Androgen receptor (Homo sapiens) (UniProt P10275). Briefly: qHTS assay to identify small molecule antagonists of the androgen receptor (AR) signaling pathway (AID 743035; active = well fitted inhibition curve with a large enough effect in the signal ratio in the repeat runs, not every such curve was filed as active; the % refers to the signal ratio). The procedure, abridged:
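R1881 agonist challenge of a HEK293 UAS-beta-lactamase AR reporter line in the presence of compound (16 h, 37C); signal taken as FRET fluorescence after 2 h with LiveBLAzer B/G substrate at room temperature.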

Assay [7] has the same target. Kind of assay: qHTS assay to identify small molecule agonists of the androgen receptor (AR) signaling pathway (AID 743036; active = well fitted activation curve with a large enough effect in the signal ratio in the repeat runs, with a control signal flat, not every such curve was filed as active; the % refers to the signal ratio). Summed up: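 Cell-based FRET reporter assay: HEK293 line with a UAS-beta-lactamase construct, compounds added in DMSO, 16 h exposure at 37C, then 2 h substrate step at room temperature and fluorescence intensity read.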
Assay [8] has the same target. Briefly: qHTS assay to identify small molecule agonists of the androgen receptor (AR) signaling pathway using the MDA cell line (AID 743040; note: nearly all actives have a fitted effect of over 20% in size). The procedure, abridged: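 Testing was done with the MDA-kb2 AR-luc line, a human breast carcinoma stably transfected with MMTV-luciferase containing AR and GR response elements. Cells were exposed 16 h at 37C before ONE-Glo luminescence detection.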

Assay [9] can be described thus: qHTS assay to identify small molecule antagonists of the androgen receptor (AR) signaling pathway using the MDA cell line - cell viability counter screen (AID 743041; note: nearly all actives have a fitted effect of over 45% in size). The procedure, abridged: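 Compound exposure lasted 16 h at 37C in MDA-kb2 AR-luc cells stimulated with R1881. Protease-based CellTiter-Fluor reagent was applied for the final 30 min and fluorescence measured.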

Assay [10] addresses Androgen receptor (Homo sapiens) (UniProt P10275). Kind of assay: qHTS assay to identify small molecule antagonists of the androgen receptor (AR) signaling pathway using the MDA cell line (AID 743042; note: nearly all actives have a fitted effect of over 55% in size; note: potency is the fitted concentration of half-maximal effect). The procedure, abridged: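 MDA-kb2 breast carcinoma cells carrying MMTV-luciferase (AR/GR responsive) were co-treated with compounds and the agonist R1881 for 16 h at 37C. Inhibition read as ONE-Glo luminescence; CellTiter-Fluor fluorescence measured in parallel for cytotoxicity.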

Sequence of Androgen receptor (Homo sapiens) (P10275 whole entry, looked up): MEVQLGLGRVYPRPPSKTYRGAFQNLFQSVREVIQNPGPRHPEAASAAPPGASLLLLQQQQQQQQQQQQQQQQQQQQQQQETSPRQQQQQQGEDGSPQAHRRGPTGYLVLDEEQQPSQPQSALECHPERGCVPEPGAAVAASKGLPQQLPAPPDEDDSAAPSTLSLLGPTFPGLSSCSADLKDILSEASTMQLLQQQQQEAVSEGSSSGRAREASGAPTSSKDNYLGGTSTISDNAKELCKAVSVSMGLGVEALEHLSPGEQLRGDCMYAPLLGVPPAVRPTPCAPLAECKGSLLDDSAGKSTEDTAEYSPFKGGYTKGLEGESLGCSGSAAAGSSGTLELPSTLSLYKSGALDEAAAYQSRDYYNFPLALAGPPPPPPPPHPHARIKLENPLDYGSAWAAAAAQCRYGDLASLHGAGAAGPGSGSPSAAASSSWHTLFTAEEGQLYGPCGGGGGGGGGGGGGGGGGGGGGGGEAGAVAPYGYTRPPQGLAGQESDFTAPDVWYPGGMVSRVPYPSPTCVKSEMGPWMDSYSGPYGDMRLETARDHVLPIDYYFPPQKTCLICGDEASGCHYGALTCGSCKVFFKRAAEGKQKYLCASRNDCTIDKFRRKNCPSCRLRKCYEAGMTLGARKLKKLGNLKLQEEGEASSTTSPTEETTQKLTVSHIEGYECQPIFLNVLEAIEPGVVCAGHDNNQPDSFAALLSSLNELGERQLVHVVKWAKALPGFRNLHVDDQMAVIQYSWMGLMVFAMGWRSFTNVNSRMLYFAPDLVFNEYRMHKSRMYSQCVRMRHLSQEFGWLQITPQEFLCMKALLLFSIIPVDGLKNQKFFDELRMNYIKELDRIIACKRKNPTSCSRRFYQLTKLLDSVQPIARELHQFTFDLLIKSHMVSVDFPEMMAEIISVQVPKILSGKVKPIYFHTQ

With `CCOC(=O)c1ccc(NC(=O)CN2CCCCC2)cc1`, the Potency result in assay [1], in [5], in [6], in [8], in assay [9] and in assay [10] was “inactive” in each case. Also, the Potency was 11.9 µM (active) in assay [2], 10.6 µM (active) in assay [3] and 10.6 µM (active) in [4]. Also, the outcome in [7] was inactive.
For `CCC1CCC(CCC(=O)O)C1` (configuration not stated), the Potency entry in [1], in [2], in assay [3], in assay [4] and in assay [5] was “inactive” in each case.
As to `CC(=O)OCC(C)C`, the Potency entry in [1], in [2], in [3], in [4], in [5] and in assay [9] was “inactive” throughout. Moreover, the Potency entry in [10] was “inactive”. In [7], the compound was called inactive.
For `CC(=O)c1ccc[nH]1`, the Potency entry in assay [1], in [2], in assay [3], in [4], in assay [5] and in assay [8] was “inactive” in each case. The Potency entry in [9] and in assay [10] was “inactive” each time. For the same compound, the call in assay [7] was inactive.
Take `CC12CC3CC(C)(C1)CC(N)(C3)C2`: the Potency result in assay [1] and in assay [5] was “inactive” throughout. Besides, the figures for the Potency in assay [2], in assay [3] and in assay [4] were 26.6 µM (active), 29.8 µM (active) and 29.8 µM (active), respectively.
Turning to `CC1CCCC(=O)C1=O` (configuration not stated), the Potency result in assay [1], in assay [2], in [3], in assay [4], in [5] and in [6] was “inactive” throughout. Also, the Potency entry in assay [8], in [9] and in assay [10] was “inactive” in each case. The compound was called inactive in assay [7].
As for `Nc1cccc2c(N)cccc12`, the Potency result in assay [1], in assay [5] and in assay [8] was “inactive” in each case. Also, the Potency in assay [2] was 54.5 µM (active); in [3], 47.2 µM (active); in assay [4], 41.6 µM (active).
On to `C=Cc1ccc(OC(C)=O)cc1`, for which the Potency result in [1], in assay [2], in assay [3], in assay [4], in assay [5] and in assay [6] was “inactive” throughout. Moreover, the Potency entry in assay [8], in [9] and in assay [10] was “inactive” in each case. In assay [7], the compound was called inactive.
On to `CNS(=O)(=O)c1cc(C(=O)N2CCC(CCN3C4CCC3CC(n3c(C)nc5ccccc53)C4)(c3cccc(F)c3)CC2)c(Cl)cc1F` (configuration not stated), for which the Potency is 54.9 µM (active) in assay [1]; 3.06 µM (active) in assay [2]; 5.45 µM (active) in assay [3]; 6.11 µM (active) in assay [4]; 15.5 µM (active) in assay [5]; 34.4 µM (active) in assay [10]. The Potency result in [8] is “inactive”.
Regarding `CCCCCCCCCCCCCC(=O)OCC(O)CO` (configuration not stated), the Potency result in assay [1], in [2], in assay [5], in assay [6], in assay [8] and in assay [9] was “inactive” each time. The Potency entry in [10] is “inactive”. The Potency in [3] and in assay [4] was 43.3 µM (active) each time. Further, the compound was called inactive in [7].
As to `CC(CCc1ccc(O)cc1)NCCc1ccc(O)c(O)c1` (configuration not stated), the Potency entry in [1] and in [5] was “inactive” each time. Also, the Potency is 13.3 µM (active) in [2], 26.6 µM (active) in assay [3] and 23.7 µM (active) in [4].
On to `CCN(CC)c1ccc(C(=C2C=CC(=[N+](CC)CC)C=C2)c2ccc(S(=O)(=O)O)cc2S(=O)(=O)[O-])cc1`, for which the Potency in assay [1] was 21.9 µM (active); in [2] it was 24.3 µM (active); in assay [5] it was 21.9 µM (active). The Potency entry in [3], in assay [4], in [6], in assay [8], in assay [9] and in assay [10] was “inactive” each time. Also, the outcome in assay [7] was inactive.
Consider `COc1ccc(N)c([N+](=O)[O-])c1`, for which the Potency entry in [1], in assay [2], in assay [3], in assay [4], in assay [5] and in assay [9] was “inactive” each time.
As for `O=C(O)CCC(=O)c1ccc(-c2ccccc2)cc1`, the Potency result in assay [1], in [2], in assay [3], in assay [4], in assay [5] and in [6] was “inactive” in each case. The Potency result in [8], in assay [9] and in [10] was “inactive” in each case.
As for `CCCOC(=O)c1c(Cl)c(Cl)c(Cl)c(Cl)c1C(=O)OCCC`, in [1], the Potency entry was “inactive”. The Potency is 54.5 µM (active) in assay [2], 61.1 µM (active) in assay [3] and 61.1 µM (active) in assay [4].
For the compound `Cc1cc([N+](=O)[O-])ccc1N`, the Potency entry in assay [1], in [2], in assay [3], in assay [4], in [5] and in assay [9] was “inactive” each time.
As for `O=C1CC[C@@H](C(=O)O)N1`, the Potency result in [1], in assay [2], in assay [3], in assay [4], in assay [5] and in [6] was “inactive” in each case. For the same compound, the Potency result in assay [8] and in [10] was “inactive” in each case. In assay [7], the compound was classed as inactive.
As for `CCC(Cl)CC(Cl)C(Cl)C(Cl)C(Cl)C(C)Cl` (configuration not stated), the Potency result in assay [1], in assay [2], in assay [3], in assay [4], in assay [5] and in assay [8] was “inactive” throughout. Further, the Potency entry in assay [9] and in assay [10] was “inactive” each time.
With `CC(C)C(=O)OCCOc1ccccc1`, the Potency entry in assay [1], in [2], in assay [3], in assay [4], in assay [5] and in assay [9] was “inactive” each time.
Turning to `CCCCCCCCCCCC(=O)OCC(O)CO` (configuration not stated), the Potency result in assay [1], in assay [3], in assay [5] and in [9] was “inactive” in each case. The Potency result in assay [2] was “inactive and 61.1 µM (active)”; in assay [4], “inactive and 61.1 µM (active)”.
As to `CCc1ccc(C)cc1`, the Potency result in assay [1], in assay [2], in assay [3], in [4], in [5] and in [6] was “inactive” throughout. Also, the Potency result in assay [8], in assay [9] and in assay [10] was “inactive” throughout. Besides, in assay [7], the result was inactive.
As for `BrC(Br)C(Br)Br`, the Potency entry in assay [1], in assay [2], in [3], in [4], in assay [5] and in [6] was “inactive” throughout. For the same compound, the Potency result in assay [8], in [9] and in [10] was “inactive” throughout. Moreover, the outcome in assay [7] was inactive.
In the case of `O=NN(CCCl)C(=O)NCCCl`, the Potency result in assay [1], in assay [2], in [3], in assay [4], in assay [5] and in assay [8] was “inactive” in each case. For the same compound, the Potency entry in assay [9] and in [10] was “inactive” throughout. Further, the call in [7] was inactive.
With `C[C@H](CS)C(=O)N1CCC[C@H]1C(=O)O`, the Potency result in assay [1], in [2], in assay [3], in assay [4], in [5] and in assay [8] was “inactive” in each case. The Potency result in [9] and in assay [10] was “inactive” each time. Further, the outcome in [7] was inactive.
